Source: ChEMBL document CHEMBL1961873, “Compounds: GSK PKIS; Assays: Nanosyn kinase panel” (2012)

How the values were obtained:
[1] = target: Tyrosine-protein kinase Fyn (Homo sapiens) (UniProt P06241); conditions: at 1 µM
[2] = target: Tyrosine-protein kinase HCK (Homo sapiens) (UniProt P08631); conditions: at 0.1 µM
[3] = target: Tyrosine-protein kinase HCK (Homo sapiens) (UniProt P08631); conditions: at 1 µM
[4] = target: Insulin-like growth factor 1 receptor (Homo sapiens) (UniProt P08069); conditions: at 0.1 µM
[5] = target: Insulin-like growth factor 1 receptor (Homo sapiens) (UniProt P08069); conditions: at 1 µM
[6] = target: Insulin receptor (Homo sapiens) (UniProt P06213); conditions: at 0.1 µM
[7] = target: Insulin receptor (Homo sapiens) (UniProt P06213); conditions: at 1 µM
[8] = target: Insulin receptor-related protein (Homo sapiens) (UniProt P14616); conditions: at 0.1 µM
[9] = target: Insulin receptor-related protein (Homo sapiens) (UniProt P14616); conditions: at 1 µM
[10] = target: T1, Tyrosine-protein kinase ITK/TSK (Homo sapiens) (UniProt Q08881); conditions: at 0.1 µM
T1 sequence (whole entry): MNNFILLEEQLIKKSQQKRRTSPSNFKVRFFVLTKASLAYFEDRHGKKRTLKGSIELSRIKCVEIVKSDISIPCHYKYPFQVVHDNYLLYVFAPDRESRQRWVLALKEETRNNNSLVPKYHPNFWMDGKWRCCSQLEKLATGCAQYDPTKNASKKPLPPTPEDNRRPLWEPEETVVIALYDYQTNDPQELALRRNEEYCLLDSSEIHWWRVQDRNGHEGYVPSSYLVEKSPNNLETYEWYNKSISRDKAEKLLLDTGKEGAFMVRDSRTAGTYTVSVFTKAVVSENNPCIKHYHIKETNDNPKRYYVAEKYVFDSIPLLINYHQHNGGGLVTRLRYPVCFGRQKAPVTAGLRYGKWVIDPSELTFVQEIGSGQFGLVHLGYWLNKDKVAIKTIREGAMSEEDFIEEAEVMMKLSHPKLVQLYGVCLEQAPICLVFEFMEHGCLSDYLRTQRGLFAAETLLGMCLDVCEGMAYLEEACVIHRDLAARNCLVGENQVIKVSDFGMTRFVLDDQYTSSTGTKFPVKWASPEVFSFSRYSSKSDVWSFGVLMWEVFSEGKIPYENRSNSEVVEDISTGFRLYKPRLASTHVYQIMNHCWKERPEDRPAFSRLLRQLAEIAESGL

[11] = target: T1, Tyrosine-protein kinase ITK/TSK (Homo sapiens); conditions: at 1 µM
[12] = target: Tyrosine-protein kinase JAK1 (Homo sapiens) (UniProt P23458); conditions: at 0.1 µM
[13] = target: Tyrosine-protein kinase JAK1 (Homo sapiens) (UniProt P23458); conditions: at 1 µM
[14] = target: Tyrosine-protein kinase JAK2 (Homo sapiens) (UniProt O60674); conditions: at 0.1 µM
[15] = target: Tyrosine-protein kinase JAK2 (Homo sapiens) (UniProt O60674); conditions: at 1 µM
[16] = target: T2, Tyrosine-protein kinase JAK3 (Homo sapiens) (UniProt P52333); conditions: at 0.1 µM
T2 sequence (whole entry): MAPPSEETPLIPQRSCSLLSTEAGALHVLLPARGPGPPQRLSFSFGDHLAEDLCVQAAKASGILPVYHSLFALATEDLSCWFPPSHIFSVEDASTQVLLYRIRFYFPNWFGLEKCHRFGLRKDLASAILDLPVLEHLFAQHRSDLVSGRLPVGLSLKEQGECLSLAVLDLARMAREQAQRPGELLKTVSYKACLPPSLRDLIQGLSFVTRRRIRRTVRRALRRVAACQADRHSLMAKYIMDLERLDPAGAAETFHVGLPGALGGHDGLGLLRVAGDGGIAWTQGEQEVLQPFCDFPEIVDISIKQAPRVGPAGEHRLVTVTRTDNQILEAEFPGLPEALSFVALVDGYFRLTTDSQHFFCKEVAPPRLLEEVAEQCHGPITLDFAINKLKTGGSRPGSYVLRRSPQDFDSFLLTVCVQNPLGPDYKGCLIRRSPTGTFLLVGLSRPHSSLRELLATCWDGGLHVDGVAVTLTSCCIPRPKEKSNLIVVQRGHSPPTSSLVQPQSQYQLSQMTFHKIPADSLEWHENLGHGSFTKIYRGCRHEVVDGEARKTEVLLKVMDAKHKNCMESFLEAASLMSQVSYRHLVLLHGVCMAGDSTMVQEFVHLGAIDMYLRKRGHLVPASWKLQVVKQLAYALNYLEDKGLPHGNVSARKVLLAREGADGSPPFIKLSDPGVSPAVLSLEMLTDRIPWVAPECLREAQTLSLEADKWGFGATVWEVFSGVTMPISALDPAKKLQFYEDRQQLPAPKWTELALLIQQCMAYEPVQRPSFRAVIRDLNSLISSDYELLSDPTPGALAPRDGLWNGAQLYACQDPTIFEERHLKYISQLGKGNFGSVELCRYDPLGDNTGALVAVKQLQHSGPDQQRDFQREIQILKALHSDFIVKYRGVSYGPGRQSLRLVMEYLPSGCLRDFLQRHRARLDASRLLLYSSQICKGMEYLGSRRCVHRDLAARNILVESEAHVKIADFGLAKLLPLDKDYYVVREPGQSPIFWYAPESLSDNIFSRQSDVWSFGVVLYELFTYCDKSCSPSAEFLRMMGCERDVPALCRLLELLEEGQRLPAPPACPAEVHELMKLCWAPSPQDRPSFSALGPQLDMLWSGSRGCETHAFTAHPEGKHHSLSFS

[17] = target: T2, Tyrosine-protein kinase JAK3 (Homo sapiens); conditions: at 1 µM
[18] = target: Vascular endothelial growth factor receptor 2 (Homo sapiens) (UniProt P35968); conditions: at 0.1 µM
[19] = target: Vascular endothelial growth factor receptor 2 (Homo sapiens) (UniProt P35968); conditions: at 1 µM
[20] = target: Mast/stem cell growth factor receptor Kit (Homo sapiens) (UniProt P10721); conditions: at 0.1 µM;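 note: values are mean inhibition of KIT, from the GSK PKIS dataset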
Sequence of Mast/stem cell growth factor receptor Kit (Homo sapiens) (P10721 whole entry): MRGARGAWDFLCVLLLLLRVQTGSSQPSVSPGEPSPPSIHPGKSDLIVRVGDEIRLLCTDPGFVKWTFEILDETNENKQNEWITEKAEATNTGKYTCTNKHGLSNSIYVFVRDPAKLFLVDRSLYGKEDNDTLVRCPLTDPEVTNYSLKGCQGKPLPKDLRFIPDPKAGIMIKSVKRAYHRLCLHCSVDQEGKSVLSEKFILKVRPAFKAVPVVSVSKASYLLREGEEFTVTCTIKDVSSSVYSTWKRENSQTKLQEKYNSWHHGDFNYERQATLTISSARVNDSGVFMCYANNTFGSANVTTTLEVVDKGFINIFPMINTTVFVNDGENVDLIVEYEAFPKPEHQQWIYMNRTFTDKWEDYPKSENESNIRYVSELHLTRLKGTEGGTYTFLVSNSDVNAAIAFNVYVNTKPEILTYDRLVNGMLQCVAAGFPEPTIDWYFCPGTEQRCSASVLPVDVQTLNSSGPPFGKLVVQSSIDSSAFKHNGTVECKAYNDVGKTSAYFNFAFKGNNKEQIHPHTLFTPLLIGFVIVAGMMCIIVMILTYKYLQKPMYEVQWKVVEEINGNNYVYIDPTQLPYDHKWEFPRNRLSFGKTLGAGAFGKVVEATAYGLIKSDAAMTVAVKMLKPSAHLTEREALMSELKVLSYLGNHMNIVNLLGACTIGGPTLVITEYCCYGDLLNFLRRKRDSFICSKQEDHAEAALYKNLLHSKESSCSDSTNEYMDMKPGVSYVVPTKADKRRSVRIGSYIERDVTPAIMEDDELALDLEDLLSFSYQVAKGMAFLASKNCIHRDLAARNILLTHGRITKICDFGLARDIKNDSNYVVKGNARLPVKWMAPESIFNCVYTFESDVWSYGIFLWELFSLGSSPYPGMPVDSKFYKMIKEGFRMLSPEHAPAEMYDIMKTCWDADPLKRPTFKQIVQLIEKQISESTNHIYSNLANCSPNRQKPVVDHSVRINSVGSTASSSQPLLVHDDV

Sequence of Insulin receptor-related protein (Homo sapiens) (P14616 27-742 limits assumed): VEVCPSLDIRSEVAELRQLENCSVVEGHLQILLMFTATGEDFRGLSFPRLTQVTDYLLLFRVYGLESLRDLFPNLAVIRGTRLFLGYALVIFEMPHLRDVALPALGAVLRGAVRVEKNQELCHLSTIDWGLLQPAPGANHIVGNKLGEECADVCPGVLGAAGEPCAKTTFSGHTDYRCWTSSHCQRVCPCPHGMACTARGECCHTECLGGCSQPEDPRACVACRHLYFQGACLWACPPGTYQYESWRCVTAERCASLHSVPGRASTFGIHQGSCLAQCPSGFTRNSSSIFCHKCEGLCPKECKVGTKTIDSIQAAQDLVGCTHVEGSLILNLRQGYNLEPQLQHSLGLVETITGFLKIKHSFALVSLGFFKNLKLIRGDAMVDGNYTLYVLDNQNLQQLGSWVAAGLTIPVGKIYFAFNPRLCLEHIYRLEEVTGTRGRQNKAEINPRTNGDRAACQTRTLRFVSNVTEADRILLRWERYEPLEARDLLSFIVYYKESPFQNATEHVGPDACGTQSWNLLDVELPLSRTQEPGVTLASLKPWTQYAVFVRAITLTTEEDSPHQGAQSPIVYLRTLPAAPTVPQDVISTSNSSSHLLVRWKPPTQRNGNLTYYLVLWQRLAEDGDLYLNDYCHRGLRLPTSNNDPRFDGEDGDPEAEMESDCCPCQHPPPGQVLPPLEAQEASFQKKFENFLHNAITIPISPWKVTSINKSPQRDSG
Sequence of Insulin receptor-related protein (Homo sapiens) (P14616 747-1297 limits assumed): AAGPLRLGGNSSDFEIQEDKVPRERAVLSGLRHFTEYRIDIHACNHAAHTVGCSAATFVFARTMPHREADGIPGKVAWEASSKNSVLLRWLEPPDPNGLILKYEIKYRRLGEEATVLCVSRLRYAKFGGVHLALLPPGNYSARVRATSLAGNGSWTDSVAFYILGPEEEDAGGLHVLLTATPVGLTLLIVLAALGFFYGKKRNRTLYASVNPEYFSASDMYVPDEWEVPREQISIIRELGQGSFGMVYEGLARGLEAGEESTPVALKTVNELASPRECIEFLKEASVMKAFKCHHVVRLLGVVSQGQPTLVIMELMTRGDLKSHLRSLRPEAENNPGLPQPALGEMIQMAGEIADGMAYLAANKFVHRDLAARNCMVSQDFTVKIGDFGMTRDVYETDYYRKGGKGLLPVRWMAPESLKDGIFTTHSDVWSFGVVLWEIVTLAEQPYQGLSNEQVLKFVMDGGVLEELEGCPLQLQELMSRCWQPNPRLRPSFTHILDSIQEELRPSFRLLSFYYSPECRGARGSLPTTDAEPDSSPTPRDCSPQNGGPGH
Sequence of Tyrosine-protein kinase JAK2 (Homo sapiens) (O60674 whole entry): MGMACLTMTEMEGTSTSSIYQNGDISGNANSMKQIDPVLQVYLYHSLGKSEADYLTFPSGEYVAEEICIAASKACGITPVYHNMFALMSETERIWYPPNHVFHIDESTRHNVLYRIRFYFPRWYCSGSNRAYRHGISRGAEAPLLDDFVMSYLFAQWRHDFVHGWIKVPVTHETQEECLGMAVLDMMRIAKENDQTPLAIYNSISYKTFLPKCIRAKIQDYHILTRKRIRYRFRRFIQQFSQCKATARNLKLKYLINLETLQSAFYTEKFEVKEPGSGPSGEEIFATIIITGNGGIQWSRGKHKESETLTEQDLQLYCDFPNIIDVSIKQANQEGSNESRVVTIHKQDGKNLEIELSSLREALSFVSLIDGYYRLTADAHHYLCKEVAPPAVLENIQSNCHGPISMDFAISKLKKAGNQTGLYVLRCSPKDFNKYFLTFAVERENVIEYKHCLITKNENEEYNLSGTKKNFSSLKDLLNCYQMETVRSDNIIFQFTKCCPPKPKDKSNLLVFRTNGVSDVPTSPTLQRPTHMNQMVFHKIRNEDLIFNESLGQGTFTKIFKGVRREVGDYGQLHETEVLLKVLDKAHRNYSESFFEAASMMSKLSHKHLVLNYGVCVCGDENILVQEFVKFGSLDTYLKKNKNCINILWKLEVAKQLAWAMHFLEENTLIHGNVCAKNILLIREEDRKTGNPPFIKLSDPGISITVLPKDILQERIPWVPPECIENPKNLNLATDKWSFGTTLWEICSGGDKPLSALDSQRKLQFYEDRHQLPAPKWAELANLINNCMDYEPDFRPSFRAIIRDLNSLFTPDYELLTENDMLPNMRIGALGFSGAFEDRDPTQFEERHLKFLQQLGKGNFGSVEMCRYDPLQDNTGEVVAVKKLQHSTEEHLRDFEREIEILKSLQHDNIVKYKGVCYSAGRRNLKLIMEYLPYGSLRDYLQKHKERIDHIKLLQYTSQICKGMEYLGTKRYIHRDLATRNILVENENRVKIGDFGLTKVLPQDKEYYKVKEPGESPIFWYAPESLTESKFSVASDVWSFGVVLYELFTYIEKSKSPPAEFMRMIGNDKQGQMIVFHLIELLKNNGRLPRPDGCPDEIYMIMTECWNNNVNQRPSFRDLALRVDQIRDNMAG
Sequence of Tyrosine-protein kinase JAK1 (Homo sapiens) (P23458 whole entry): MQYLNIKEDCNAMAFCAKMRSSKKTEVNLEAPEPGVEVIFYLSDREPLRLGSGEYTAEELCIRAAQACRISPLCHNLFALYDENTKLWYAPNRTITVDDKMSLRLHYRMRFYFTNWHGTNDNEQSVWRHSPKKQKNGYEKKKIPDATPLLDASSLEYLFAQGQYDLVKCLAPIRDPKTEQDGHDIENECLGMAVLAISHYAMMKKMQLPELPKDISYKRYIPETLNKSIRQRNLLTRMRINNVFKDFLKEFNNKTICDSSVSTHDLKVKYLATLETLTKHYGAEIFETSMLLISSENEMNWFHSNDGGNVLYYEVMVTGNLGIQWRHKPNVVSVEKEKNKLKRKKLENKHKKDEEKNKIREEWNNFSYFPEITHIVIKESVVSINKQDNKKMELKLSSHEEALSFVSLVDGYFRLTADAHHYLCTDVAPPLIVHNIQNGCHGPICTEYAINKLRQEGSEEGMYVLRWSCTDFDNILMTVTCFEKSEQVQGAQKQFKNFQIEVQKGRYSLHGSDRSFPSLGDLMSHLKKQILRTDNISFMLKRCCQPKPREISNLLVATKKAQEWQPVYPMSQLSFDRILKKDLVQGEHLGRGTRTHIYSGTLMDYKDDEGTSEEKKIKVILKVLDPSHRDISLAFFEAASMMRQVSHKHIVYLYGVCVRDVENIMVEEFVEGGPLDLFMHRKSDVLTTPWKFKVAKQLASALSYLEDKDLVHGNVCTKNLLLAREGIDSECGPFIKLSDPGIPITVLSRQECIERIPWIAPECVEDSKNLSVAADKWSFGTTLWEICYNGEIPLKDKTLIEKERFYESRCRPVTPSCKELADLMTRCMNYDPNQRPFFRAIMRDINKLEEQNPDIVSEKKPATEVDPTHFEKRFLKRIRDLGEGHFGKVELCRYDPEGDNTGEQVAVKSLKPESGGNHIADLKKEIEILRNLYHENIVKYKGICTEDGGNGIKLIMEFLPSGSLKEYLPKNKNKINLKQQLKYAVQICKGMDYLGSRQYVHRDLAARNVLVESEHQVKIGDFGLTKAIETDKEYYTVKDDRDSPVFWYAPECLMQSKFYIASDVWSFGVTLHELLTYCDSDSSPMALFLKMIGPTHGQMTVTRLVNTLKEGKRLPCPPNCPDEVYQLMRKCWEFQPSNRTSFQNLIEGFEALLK
Sequence of Tyrosine-protein kinase HCK (Homo sapiens) (P08631 2-526 limits assumed): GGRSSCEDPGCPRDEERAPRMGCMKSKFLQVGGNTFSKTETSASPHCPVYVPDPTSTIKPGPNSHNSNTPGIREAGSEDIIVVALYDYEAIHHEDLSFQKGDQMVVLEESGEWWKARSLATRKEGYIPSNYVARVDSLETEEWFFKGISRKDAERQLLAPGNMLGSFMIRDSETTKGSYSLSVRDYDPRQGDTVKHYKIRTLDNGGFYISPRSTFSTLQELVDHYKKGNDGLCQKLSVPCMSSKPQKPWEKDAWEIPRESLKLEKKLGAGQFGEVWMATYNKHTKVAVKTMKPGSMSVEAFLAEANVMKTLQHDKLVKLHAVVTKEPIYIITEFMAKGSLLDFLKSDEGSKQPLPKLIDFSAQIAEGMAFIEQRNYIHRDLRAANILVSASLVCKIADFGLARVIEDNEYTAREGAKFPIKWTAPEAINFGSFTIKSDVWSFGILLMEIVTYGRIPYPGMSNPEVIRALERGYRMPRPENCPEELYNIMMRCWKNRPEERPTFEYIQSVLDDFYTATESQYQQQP

| Compound | inhibition [1] [%] | inhibition [2] [%] | inhibition [3] [%] | inhibition [4] [%] | inhibition [5] [%] | inhibition [6] [%] | inhibition [7] [%] | inhibition [8] [%] | inhibition [9] [%] | inhibition [10] [%] | inhibition [11] [%] | inhibition [12] [%] | inhibition [13] [%] | inhibition [14] [%] | inhibition [15] [%] | inhibition [16] [%] | inhibition [17] [%] | inhibition [18] [%] | inhibition [19] [%] | inhibition [20] [%] |
| --- | --- | --- | --- | --- | --- | --- | --- | --- | --- | --- | --- | --- | --- | --- | --- | --- | --- | --- | --- | --- |
| c1ccc(Cc2nc3ccc(Nc4ncnc5ccccc45)cc3[nH]2)cc1 | 5.58 | 3.53 | 11.5 | 2.6 | 3.88 | 3.54 | 8.19 | 2.51 | 3.31 | 0.82 | 1.07 | 1.47 | 5.36 | 1.11 | 1.7 | -1.75 | 2.4 | 2.38 | 5.81 | 6.44 |
| Cc1ccc(C(=O)NC2CC2)cc1-c1ccc2[nH]ncc2c1 | 0.93 | -3.84 | -2.13 | 29.6 | -5.48 | 0.44 | -2.94 | -3.94 | -4.42 | -2.18 | -0.97 | -3.33 | -8.73 | -1.66 | -1.51 | 1.08 | 2.55 | -3.15 | 3.28 | -5.04 |
| Cc1ccc2c(c1)/C(=N/Nc1ccc(S(N)(=O)=O)cc1)C(=O)N2 | 0.85 | 1.4 | 6.19 | -1.37 | -2.24 | -0.03 | 1.98 | -1.32 | -0.18 | 0.66 | 1.38 | -1.86 | -1.74 | -1.17 | -0.24 | 0.33 | 4.38 | 2.62 | 22.6 | 27.8 |
| CCOc1nccc2c1nc(-c1nonc1N)n2CC | 3.27 | 4.58 | 11.4 | 7.26 | 7.09 | 0.75 | -1.17 | 1.03 | 2.48 | 1.74 | 3.31 | 6.31 | 18.7 | 1.55 | 1.18 | 0.47 | 4.71 | 9.84 | 23.8 | 3.38 |
| CN1CCN(C(=O)c2ccc(NC(=O)Nc3ccc(N(C)c4ccnc(Nc5ccc(CS(C)(=O)=O)cc5)n4)cc3)cc2)CC1 | 8.13 | 3.98 | 22.7 | 3.48 | 6.42 | 4.81 | 10.6 | -0.19 | 2.44 | 6.56 | 38.7 | 2.49 | 20.6 | 3.54 | 49.7 | -1.34 | 26.2 | 21.4 | 69.2 | 65.6 |
| COc1cc2ncnc(Nc3ccc4c(cnn4Cc4ccccc4)c3)c2cc1OC | 35.7 | 11.4 | 48.5 | -1.14 | -0.72 | 2.75 | 3.75 | 0.39 | 2.09 | 0.88 | 1.9 | 4.18 | 2.43 | 1.01 | 1.11 | -1.67 | 1.82 | 6.63 | 47.6 | 2.37 |
| O=C(Nc1ccc(Oc2ccc3[nH]c(NC(=O)c4ccco4)nc3c2)cc1)Nc1cc(C(F)(F)F)ccc1F | 19.9 | 7.54 | 47.3 | -8.65 | -5.27 | 1.23 | 1.66 | 0.43 | 0.25 | -2.86 | 0.22 | -1.24 | 0.27 | 1.11 | 7.23 | -3.43 | -2.59 | – | – | 30.5 |
| Cc1ccc(Nc2ccnc(Nc3cccc(C(N)=O)c3)n2)cc1O | 89.4 | 58.8 | 83.5 | -3.28 | 17.2 | 3.53 | 13.7 | 2.88 | 3.49 | -2.42 | 0.3 | 5.16 | 32.7 | 5.29 | 45.8 | -4.07 | 14 | 76.9 | 90.7 | 8.57 |
| Nc1ccc(C#Cc2cncnc2Nc2ccc(OCc3cccc(F)c3)c(Cl)c2)cc1 | 1.14 | 4.6 | 5.04 | 1.78 | -0.29 | 1.22 | 2.12 | 2.27 | 2.76 | 0.59 | 1.02 | 0.18 | 0.58 | 0.74 | 0.43 | -2.62 | -0.39 | 1.13 | 5.84 | 5.48 |
| ON=C1CCc2cc(-c3nc(C4CCNCC4)[nH]c3-c3ccncc3)ccc21 | 0.87 | 0.2 | 4.24 | -1.78 | -0.56 | 1.61 | -0.75 | -1.51 | -0.82 | 0.74 | 0.87 | -0.79 | 0.05 | -0.01 | 0.28 | -1.58 | 3.17 | 1.06 | 4.49 | -3 |
| Nc1nccc(C#Cc2cncnc2Nc2ccc(OCc3cccc(F)c3)c(Cl)c2)n1 | 2.19 | 5.32 | 10.2 | 3.97 | 4.12 | 3.13 | 4.44 | 8.14 | 1.12 | 1.89 | 3.09 | 2.03 | 2.27 | 1.73 | 1.57 | 0.41 | 4.42 | 6.4 | 10.6 | 3.65 |
| Nc1nccc(-c2c(-c3ccc(F)cc3)nn3cc(C(F)(F)F)ccc23)n1 | 2.33 | -0.1 | -0.25 | -1.56 | 1.35 | 1.38 | 2.01 | 1.17 | 1.01 | -1.78 | 0.43 | -0.26 | 1.9 | -0.24 | -1.98 | -1.7 | -0.29 | 0.31 | 0.56 | -1.06 |
| CN(C)c1cc2c(Nc3ccc4c(cnn4Cc4ccccc4)c3)ncnc2cn1 | 15.3 | 7.12 | 19.9 | 0.45 | 2.94 | 5.08 | 6.13 | 1.7 | 0.35 | 1.37 | 0.99 | 3.23 | -0.82 | 0.91 | 2.18 | -0.53 | 0.54 | 4.41 | 18.2 | 3.49 |
| NC(=O)c1cccc(Nc2nccc(Nc3cccc(F)c3)n2)c1 | 43.2 | 3.16 | 30.8 | 1.8 | 20.9 | 4.46 | 21.1 | -0.57 | 1.15 | -0.24 | 2.4 | 3.17 | 32 | 2.34 | 46.6 | -1.62 | 2.72 | 5.1 | 44.7 | 42.5 |
